# Data reported in the supplement of paper PMC8728848.
# Shown is part of a subset that was picked to be rich in the strongest signals.
# B1: MIC4-A5 (Toxoplasma gondii), Q9XZH7 (protein)
# chain: SPDFHDEVECVHTGNIGSKAQTIGEVKRASSLSECRARCQAEKECSHYTYNVKSGLCYPKRGKPQFYKYLGDMTGSRTCDTS
# Assays:
# Assay in all cases: glycan array binding signal (z-score within array); higher = stronger binding
# Conditions in all cases: glycan notation: IUPAC condensed, linker removed
# [1] = molecular target: Gal(b1-3)GalNAc(b1-4)Gal3S(b1-4)Glc
# Outline: (§1)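 Glycan array data were curated from 3228 arrays in the Consortium for Functional Glycomics database and kept only where the protein sequence was available. Glycan names were converted to IUPAC-condensed notation, and columns mapping to the same glycan were averaged. The binding signal is a within-array Z-score, averaged across arrays of the same protein sequence at different concentrations or buffers and across linkers. Negative Z-scores can be read as non-binding.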
# [2] = molecular target: Gal(b1-3)GalNAc(b1-4)[Neu5Ac(a2-3)]Gal(b1-4)Glc
# Outline: as §1
# [3] = molecular target: Gal(b1-3)GalNAc(b1-4)[Neu5Gc(a2-3)]Gal(b1-4)Glc
# Outline: as §1
# [4] = molecular target: Gal(b1-3)[Neu5Ac(a2-6)]GalNAc(b1-4)Gal(b1-4)Glc
# Outline: as §1
# [5] = molecular target: Gal(b1-4)GlcNAc(b1-2)[Gal(b1-4)GlcNAc(b1-4)]Man(a1-3)[Gal(b1-4)GlcNAc(b1-2)Man(a1-6)]Man(b1-4)GlcNAc(b1-4)GlcNAc
# Outline: as §1
# Gal(b1-4)GlcNAc(b1-3)Fuc = molecular target: Gal(b1-4)GlcNAc(b1-3)Fuc
# Outline: as §1
# Glc(a1-3)Glc = molecular target: Glc(a1-3)Glc
# Outline: as §1
# [6] = molecular target: Glc(a1-3)Glc(a1-3)Man(a1-2)Man(a1-2)Man(a1-3)[Man(a1-3)[Man(a1-6)]Man(a1-6)]Man(b1-4)GlcNAc
# Outline: as §1
# [7] = molecular target: Glc(a1-6)Glc(a1-6)Glc(a1-6)Glc(a1-6)Glc
# Outline: as §1
# [8] = molecular target: Glc(a1-6)Glc(a1-6)Glc(a1-6)Glc(a1-6)Glc(a1-6)Glc(a1-6)Glc(a1-6)Glc(a1-6)Glc
# Outline: as §1
# Glc(b1-2)Glc = molecular target: Glc(b1-2)Glc
# Outline: as §1
# [9] = molecular target: Glc(b1-3)Glc(b1-3)Glc(b1-3)Glc(b1-3)Glc(b1-3)Glc(b1-3)Glc(b1-3)Glc(b1-3)Glc(b1-3)Glc(b1-3)Glc
# Outline: as §1
# [10] = molecular target: Glc(b1-4)Glc(b1-4)Glc(b1-4)Glc(b1-4)Glc(b1-4)Glc(b1-4)Glc
# Outline: as §1
# [11] = molecular target: Glc(b1-4)Glc(b1-4)Glc(b1-4)Glc(b1-4)Glc(b1-4)Glc(b1-4)Glc(b1-4)Glc(b1-4)Glc
# Outline: as §1
# [12] = molecular target: Glc(b1-6)Glc(b1-6)Glc(b1-6)Glc
# Outline: as §1
# [13] = molecular target: GlcA(b1-3)GlcNAc(b1-4)GlcA(b1-3)GlcNAc(b1-4)GlcA(b1-3)GlcNAc(b1-4)GlcA(b1-3)GlcNAc(b1-4)GlcA(b1-3)GlcNAc(b1-4)GlcA(b1-3)GlcNAc(b1-4)GlcA(b1-3)GlcNAc
# Outline: as §1
# GlcNAc(a1-4)Gal = molecular target: GlcNAc(a1-4)Gal
# Outline: as §1
# GlcNAc(b1-2)Man = molecular target: GlcNAc(b1-2)Man
# Outline: as §1
# GlcNAc(b1-4)GlcNAc = molecular target: GlcNAc(b1-4)GlcNAc
# Outline: as §1
# [14] = molecular target: Man(a1-2)Man(a1-2)Man(a1-3)[Man(a1-2)Man(a1-3)[Man(a1-2)Man(a1-6)]Man(a1-6)]Man(b1-4)GlcNAc(b1-4)GlcNAc
# Outline: as §1
# Man(a1-3)[Man(a1-6)]Man = molecular target: Man(a1-3)[Man(a1-6)]Man
# Outline: as §1
# Neu5Ac(a2-3)Gal = molecular target: Neu5Ac(a2-3)Gal
# Outline: as §1
# [15] = molecular target: Neu5Ac(a2-3)Gal(b1-3)GalNAc(b1-4)[Neu5Ac(a2-3)]Gal(b1-4)Glc
# Outline: as §1
# [16] = molecular target: Neu5Ac(a2-3)Gal(b1-4)[Fuc(a1-3)]GlcNAc(b1-3)Gal
# Outline: as §1
# [17] = molecular target: Neu5Ac(a2-3)[GalNAc(b1-4)]Gal(b1-3)GalNAc(b1-4)[Neu5Ac(a2-3)]Gal(b1-4)Glc
# Outline: as §1
# [18] = molecular target: Neu5Ac(a2-3)[GalNAc(b1-4)]Gal(b1-4)Glc
# Outline: as §1
# [19] = molecular target: Neu5Ac(a2-8)Neu5Ac(a2-3)[Gal(b1-3)GalNAc(b1-4)]Gal(b1-4)Glc
# Outline: as §1
# Neu5Ac(b2-3)Gal(b1-4)Glc = molecular target: Neu5Ac(b2-3)Gal(b1-4)Glc
# Outline: as §1
# Rha(a1-6)Glc = molecular target: Rha(a1-6)Glc
# Outline: as §1
binder,measurement,setting,value
B1,glycan array binding signal (z-score),[1],5.56
same,glycan array binding signal (z-score),[2],5.3
same,glycan array binding signal (z-score),[3],4.89
same,glycan array binding signal (z-score),[4],6.12
same,glycan array binding signal (z-score),[5],3.22
same,glycan array binding signal (z-score),Gal(b1-4)GlcNAc(b1-3)Fuc,-0.248
same,glycan array binding signal (z-score),Glc(a1-3)Glc,-0.306
same,glycan array binding signal (z-score),[6],-0.323
same,glycan array binding signal (z-score),[7],-0.323
same,glycan array binding signal (z-score),[8],-0.323
same,glycan array binding signal (z-score),Glc(b1-2)Glc,-0.32
same,glycan array binding signal (z-score),[9],-0.323
same,glycan array binding signal (z-score),[10],-0.323
same,glycan array binding signal (z-score),[11],-0.323
same,glycan array binding signal (z-score),[12],-0.323
same,glycan array binding signal (z-score),[13],-0.323
same,glycan array binding signal (z-score),GlcNAc(a1-4)Gal,-0.323
same,glycan array binding signal (z-score),GlcNAc(b1-2)Man,-0.323
same,glycan array binding signal (z-score),GlcNAc(b1-4)GlcNAc,-0.323
same,glycan array binding signal (z-score),[14],-0.323
same,glycan array binding signal (z-score),Man(a1-3)[Man(a1-6)]Man,-0.323
same,glycan array binding signal (z-score),Neu5Ac(a2-3)Gal,-0.323
same,glycan array binding signal (z-score),[15],-0.191
same,glycan array binding signal (z-score),[16],-0.323
same,glycan array binding signal (z-score),[17],-0.323
same,glycan array binding signal (z-score),[18],-0.311
same,glycan array binding signal (z-score),[19],6.1
same,glycan array binding signal (z-score),Neu5Ac(b2-3)Gal(b1-4)Glc,-0.32
same,glycan array binding signal (z-score),Rha(a1-6)Glc,-0.322
